According to PubChem BioAssay AID588579 (National Center for Advancing Translational Sciences (NCATS), 2011):
Where “and” joins values, the source holds several entries; their conditions need not be identical. Equal entries are not always repeated. Screen size: about 400,000 compounds; about 2,200 (0.55%) were called active. Inconclusive results (about 1%) are left out. Calls come from the whole dose curve; as a rule, active = well fitted inhibition curve with a large enough effect; inconclusive = small, poorly fitted or top-dose-only effect, or another doubt; inactive = no such curve, though single readings can be large or run the other way. The sample as a whole holds a higher share of actives than the screen did. Where a structure was tested more than once in an assay, its records may differ in their call.

These molecules were tested against DNA polymerase kappa (Homo sapiens) (UniProt Q9UBT6) (assay: qHTS for Inhibitors of Polymerase Kappa). Conditions: purified Pol kappa, fluorescent DNA synthesis assay, 10 min; series mostly up to 60.1 µM; activity, negative = inhibition: at the top concentration.
DNA polymerase kappa (Homo sapiens), sequence (Q9UBT6 whole entry, looked up): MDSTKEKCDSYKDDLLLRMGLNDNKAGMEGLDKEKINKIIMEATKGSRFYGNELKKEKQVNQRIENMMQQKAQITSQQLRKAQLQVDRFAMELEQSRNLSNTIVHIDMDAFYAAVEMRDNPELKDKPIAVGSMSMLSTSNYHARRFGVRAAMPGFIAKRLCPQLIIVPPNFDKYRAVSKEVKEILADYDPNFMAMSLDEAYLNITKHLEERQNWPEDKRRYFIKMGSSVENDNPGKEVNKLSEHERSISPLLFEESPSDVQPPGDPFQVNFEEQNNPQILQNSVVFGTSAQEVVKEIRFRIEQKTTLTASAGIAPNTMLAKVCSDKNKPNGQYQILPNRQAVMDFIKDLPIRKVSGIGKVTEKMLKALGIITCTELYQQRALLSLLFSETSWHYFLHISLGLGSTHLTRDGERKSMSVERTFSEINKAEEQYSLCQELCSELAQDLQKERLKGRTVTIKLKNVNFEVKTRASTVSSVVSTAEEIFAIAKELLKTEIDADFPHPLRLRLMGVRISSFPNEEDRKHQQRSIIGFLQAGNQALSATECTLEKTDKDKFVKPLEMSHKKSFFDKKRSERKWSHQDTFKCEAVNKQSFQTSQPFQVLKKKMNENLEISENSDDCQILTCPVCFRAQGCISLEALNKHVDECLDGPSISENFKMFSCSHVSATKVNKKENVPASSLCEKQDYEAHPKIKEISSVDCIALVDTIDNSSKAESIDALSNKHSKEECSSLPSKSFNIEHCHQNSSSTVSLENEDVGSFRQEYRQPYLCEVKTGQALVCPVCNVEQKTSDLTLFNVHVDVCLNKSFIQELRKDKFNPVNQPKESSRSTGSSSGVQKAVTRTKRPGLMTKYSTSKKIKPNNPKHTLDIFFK
Protocol: The processing and repair of DNA interstrand crosslinks (ICL) in eukaryotic cells are extremely complex, potentially involving multiple DNA repair and damage tolerance pathways, including homologous recombination, nucleotide excision repair, translesion synthesis (TLS), and cell cycle checkpoints.
To that end, in a collaboration between the Oregon Health & Science University and the NIH Chemical Genomics Center a 1536-well high-throughput screen was developed. This fluorescent screen was assayed against the NIH Molecular Libraries Small Molecule Repository (MLSMR) to discover inhibitors of Pol Kappa.
NIH Chemical Genomics Center [NCGC]
NIH Molecular Libraries Probe Centers Network [MLPCN]
Assay Submitter (PI): Stephen Lloyd, Oregon Health & Science University
Three microliters of reagents (buffer in column 3 and 4 as negative control and 10 nM Pol kappa in columns 1, 2, and 5-48) were dispensed into a 1536-well black solid-bottom plate. Compounds (23 nL) were transferred via Kalypsys pin tool equipped with 1536-pin array. The plates were then incubated for 15 min at room temperature, and 1 uL substrate (50 nM final concentration) were then added to start the reaction and kinetically read twice at 0 min and 10 min on the Viewlux reader
% is set by controls: 0 for no effect and ±100 for the full control effect; potency is the fitted concentration of half-maximal effect.

Row | SMILES | Potency | activity, negative = inhibition
1 | CN1[C@@H]2CC[C@H]1CC(OC(=O)c1cc(Cl)cc(Cl)c1)C2 (some centres undefined) |  | -5.99% [at 19.4 µM] (inactive)
2 | C/C(=C\C=C/[C@@H](C)C(=O)O)[C@H]1CN[C@H](C(=O)O)[C@@H]1CC(=O)O |  | -13.7% [at 19.4 µM] (inactive)
3 | C[C@@]12CC[C@H]3[C@@H](CC[C@]4(O)C[C@H](O)CC[C@@]34C=O)[C@]1(O)CC[C@@H]2C1=CC(=O)OC1 |  | -6.33% [at 12 µM] (inactive)
4 | c1ccc(CCCCN2CCC(c3ccccc3)CC2)cc1 | inactive | 
5 | CCCCCCCCCCCCN=C(N)N |  | 23.6% (inactive)
6 | CN(C)C[C@H]1CCCC[C@]1(O)c1cccc(O)c1 |  | 15.6% (inactive)
7 | c1ccc(CN2CC[C@@]3(CCCNC3)C2)cc1 |  | -4.77% (inactive)
8 | CC1=CC(=O)C2=C(C)C[C@H](O)[C@H]3[C@H](C)C(=O)O[C@@H]3C12 (some centres undefined) |  | -5.66% [at 19.4 µM] (inactive)
9 | CC(C)(C)c1ccc(CN2C(=O)CN=C(c3ccccc3)c3ccccc32)cc1 |  | -14.9% [at 107 µM] (inactive)
10 | O=C1NC(=O)N(c2ccccc2)C(=O)/C1=C/c1ccc([N+](=O)[O-])s1 | 31.6 µM (active) | 
11 | Cc1cccc2c3c(ccc12)C1=C(C(=O)C3=O)C(C)CO1 (centres undefined) | 20 µM (active) | 
12 | N#CC(C#N)=Cc1cc(O)c(O)c([N+](=O)[O-])c1 | 2.82 µM (active) | 
13 | C=CCSSCC=C |  | -7.05% (inactive)
14 | CCCN(C/C=C/I)C1CCc2ccc(O)cc2C1 (centres undefined) |  | -4.88% [at 19.4 µM] (inactive)
15 | CN1CCN(C(=O)O[C@@H]2c3nccnc3C(=O)N2c2ccc(Cl)cn2)CC1 |  | -8.72% [at 19.4 µM] (inactive)
16 | CC[N+](C)(CC)CCC[n+]1c(-c2ccccc2)c2cc(N)ccc2c2ccc(N)cc21 | 6.31 µM (active) | 
17 | CCN(CC)c1nc(C)cc(OP(=S)(OC)OC)n1 |  | 14.8% (inactive)
18 | O=C1CCc2cccc3c2N1CC3 |  | -11.9% [at 12 µM] (inactive)
19 | C[C@]12CC[C@@H]3c4ccc(O)cc4C[C@@H](CCCCCCCCCS(=O)CCCC(F)(F)C(F)(F)F)C3[C@@H]1CC[C@@H]2O (some centres undefined) |  | -16.9% (inactive)
20 | C=CCN1CCC2(C)c3cc(O)ccc3CC1[C@@H]2C (some centres undefined) |  | 7.6% [at 19.4 µM] (inactive)
21 | N[C@H](Cc1o[nH]c(=O)c1Cl)C(=O)O |  | -6.05% [at 19.4 µM] (inactive)
22 | C[C@@H]1C[C@@H]2O[C@H]2/C=C\C=C\C(=O)Cc2c(Cl)c(O)cc(O)c2C(=O)O1 | 39.8 µM (active) | 

Row | SMILES | Potency | activity, negative = inhibition
23 | CC(=O)OC1C2CCC3C1(CC(O)[C@@]1(O)[C@@H](CC(O)C1(C)C)[C@]3(C)O)C[C@@]2(C)O (some centres undefined) |  | 0.942% (inactive)
24 | CO[C@H]1[C@@H](O)[C@@H](C)O[C@H](O[C@H]2[C@H](Oc3cccc4c(O)c5c(=O)oc6ccc(C)c7c(=O)oc(c34)c5c67)O[C@H](C)[C@H](O)[C@@H]2O)[C@@H]1O | 35.5 µM (active) | 
25 | CC(=O)[O][Sn]([c]1ccccc1)([c]1ccccc1)[c]1ccccc1 |  | 4.82% (inactive)
26 | CC[C@@H]1CN2CC[C@@H]1C[C@H]2[C@H](O)c1ccnc2ccc(OC)cc12 |  | -10.2% [at 19.4 µM] (inactive)
27 | COC([CH2][Hg])CNC(=O)c1ccccc1OCC(=O)O (centres undefined) |  | 4.39% [at 19.4 µM] (inactive)
28 | COc1ccc2[nH]cc(CCNCc3ccc(Br)cc3)c2c1 |  | 2.66% [at 19.4 µM] (inactive)
29 | O=C(Nc1cccc(F)c1)N1CC[C@@]2(CCCN(C(=O)Oc3ccccc3)C2)C1 |  | -3.75% (inactive)
30 | Nc1ccc(-c2ccc(N)c(N)c2)cc1N |  | 11.1% (inactive)
31 | CN(C)[C@@H]1C(=O)C(C(N)=O)=C(O)[C@@]2(O)C(=O)C3=C(O)c4c(O)cccc4[C@@](C)(O)C3CC12 (some centres undefined) |  | -10.9% (inactive)
32 | C[C@]12O[C@H](C[C@@]1(O)C(=O)O)n1c3ccccc3c3c4c(c5c6ccccc6n2c5c31)CNC4=O |  | -9.21% (inactive)
33 | CCCCC/C=C\C/C=C\C/C=C\C/C=C\CCCCCC(=O)NCCO |  | 2.79% [at 19.4 µM] (inactive)
34 | c1ccc(N2CC[C@@]3(CCCNC3)C2)nc1 |  | 8.04% (inactive)
35 | CN=C(NC#N)NCCSCc1nc[nH]c1C | inactive and 28.2 µM (active) | 
36 | N[C@H](C(=O)O)c1cc(=O)[nH]o1 |  | -6.61% [at 19.4 µM] (inactive)
37 | C[C@H]1C/C=C/[C@@H]2[C@@H]3O[C@]3(C)[C@@H](C)[C@H]3[C@H](Cc4ccccc4)NC(=O)[C@]32OC(=O)O/C=C/[C@](C)(O)C1=O |  | -10.2% [at 12 µM] (inactive)
38 | CO[C@@H]1C[C@@H](C[C@H]2CC[C@H](C)[C@@H]([C@@H](C)C(=O)O)O2)O[C@]2(O[C@](C)([C@H]3CC[C@@](C)(C4OC([C@H]5O[C@@](O)(CO)[C@H](C)C[C@@H]5C)C[C@@H]4C)O3)C[C@H]2C)[C@@H]1C (some centres undefined) |  | 0.283% [at 19.4 µM] (inactive)
39 | CCN1C[C@]2(C)CC[C@H](O)[C@@]34[C@@H]5CC6[C@@H](OC)C[C@@](O)([C@@H]5[C@@H]6O)[C@H](C[C@@H]23)[C@H]14 |  | -3.02% [at 12 µM] (inactive)
40 | CCCCCCCCc1[se]c2ccccc2c1Br |  | -2.11% (inactive)
41 | COc1ccc(N2C(=O)/C(=C/c3ccco3)C(=O)NC2=S)cc1 | 4.47 µM (active) | 
42 | COc1cccc(N2C(=O)NC(=O)/C(=C\c3ccc([N+](=O)[O-])s3)C2=O)c1 | 25.1 µM (active) | 
43 | NCCCCC(N)C(=O)O (centres undefined) | inactive | 
44 | CC(C)(c1ccc(OC[C@@H]2CO2)cc1)c1ccc(OC[C@H]2CO2)cc1 |  | -11.1% [at 19.4 µM] (inactive)

Row | SMILES | Potency | activity, negative = inhibition
45 | CC[C@]1(O)C(=O)OCc2c1cc1n(c2=O)Cc2cc3ccccc3nc2-1 |  | -8.67% [at 19.4 µM] (inactive)
46 | CN(C)C1C(=O)C(C(N)=O)=C(O)[C@@]2(O)C(=O)C3=C(O)c4c(O)cccc4[C@@](C)(O)C3C[C@@H]12 (some centres undefined) |  | -12% [at 19.4 µM] (inactive)
47 | CCN1C[C@]2(COC)C(O)C[C@H](OC)[C@@]34C5C[C@]6(O)C(OC)C(O)[C@](OC(C)=O)(C5C6OC(=O)c5ccccc5)C(C(OC)C23)C14 (some centres undefined) |  | 2.42% (inactive)
48 | C[C@@]12CCC3C(CC[C@@H]4CC(O)CC[C@@]34C)C1CCC2O (some centres undefined) |  | 2.74% (inactive)
49 | O=C1CC(=O)N(Cc2ccccc2)C(=O)N1CCCCCCN1C(=O)CC(=O)N(Cc2ccccc2)C1=O | 22.4 µM (active) | 
50 | Cc1cc(/C=C2/C(=O)NC(=O)N(Cc3ccco3)C2=O)c(C)n1-c1ccc(C(=O)O)cc1 | 50.1 µM (active) | 
51 | NC[C@H](O)c1ccc(O)cc1 |  | -4.18% [at 12 µM] (inactive)
52 | COc1ccc(C2Oc3c(I)c(OC)cc(OC)c3CC2O)cc1OC (centres undefined) |  | 1.84% (inactive)
53 | ClCCN(CCCl)c1ccc(C=Nc2ccc(/C=C/c3ccnc4ccccc34)cc2)cc1 |  | -11.1% [at 107 µM] (inactive)
54 | CN[C@@H]1C[C@H]2O[C@@](C)([C@@H]1OC)n1c3ccccc3c3c4c(c5c6ccccc6n2c5c31)C(=O)NC4 | inactive | 
55 | CC(C)(Cc1c[nH]c2ccc(Cl)cc12)NCCOc1ccccc1OCC1CC1 | inactive | 
56 | O=C(N/N=C/c1ccc([N+](=O)[O-])o1)c1cc([N+](=O)[O-])cc([N+](=O)[O-])c1O |  | -2.87% [at 19.4 µM] (inactive)
57 | Fc1ccc(C(OCCN2CCN(C/C=C\c3ccccc3)CC2)c2ccc(F)cc2)cc1 |  | -16.7% [at 19.4 µM] (inactive)
58 | COC1CC(OC2CC[C@@]3(C=O)C4CC[C@]5(C)C(C6=CC(=O)OC6)CC[C@@]5(O)C4CC[C@]3(O)C2)OC(C)C1O (some centres undefined) |  | -7.19% (inactive)
59 | CC(CCC(=O)O)C1CCC2C3C(O)C[C@@H]4CC(O)CC[C@@]4(C)C3CC[C@@]12C (some centres undefined) |  | -1.37% (inactive)
60 | N#Cc1cc(Br)c(O)c(Br)c1 |  | 12.6% (inactive)
61 | CC(C)(O)c1[se]c2ccccc2c1I |  | -19.7% [at 107 µM] (inactive)
62 | C[C@@H]1C[C@H]2CC[C@H](O2)[C@H](C)C(=O)O[C@@H](C)C[C@@H]2CC[C@@H](O2)[C@@H](C)C(=O)O[C@H](C)C[C@H]2CC[C@H](O2)[C@H](C)C(=O)O[C@@H](C)C[C@@H]2CC[C@@H](O2)[C@@H](C)C(=O)O1 |  | 6.33% (inactive)
63 | Cc1c(C(=O)O)cccc1-n1c(C)cc(/C=C2\C(=O)NC(=O)N(c3ccc4c(c3)OCO4)C2=O)c1C | 44.7 µM (active) | 
64 | c1ccc2sc(SNC3CCCCC3)nc2c1 |  | -5.44% (inactive)
